Among the data in PubChem BioAssay AID449762 (Southern Research Specialized Biocontainment Screening …, 2010) are inhibition values, retold here.

By inhibition is commonly meant the relative decrease from the control value, in per cent.

Molecules are shown by their SMILES. “And” between values parts separate entries of the source, which are not always exact repeats. Identical values can stand only once. About 1,900 (0.58%) of roughly 330,000 compounds were called active. Inconclusive results (about 4%) are left out. A selection follows. Potency and affinity values are given separately. A number with no mark means an inactive call. No stated cut-off is given here; in the data, inconclusive means inhibition above about 70% without an active follow-up result; inactive means below that.

The assay in a line: M. tuberculosis growth inhibition, HTS (AID 449762).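 Further: bacterial growth assessed after seven days of incubation.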 The settings on record: M. tuberculosis H37Rv growth inhibition, 7H9 media; at 25 µM; active compounds read high.
As for `COc1ccc(N(CC(=O)NC2CC3CCC2C3)S(=O)(=O)c2ccc(C)c([N+](=O)[O-])c2)cc1` (configuration not stated), the inhibition is 2.1%.

In the case of `O=C(COc1ccc(-n2ccnc2)cc1)Nc1cccc(Cl)c1`, the inhibition is -3.44%.

In the case of `COc1cc(NC(=O)COc2ccc(-n3ccnc3)cc2)cc(OC)c1`, the inhibition was 38.6%.

Regarding `Cc1ccc(C(=O)N2CCN(c3ccc([N+](=O)[O-])c(NCc4cccnc4)c3)CC2)cc1`, the inhibition is 0.99%.

`CC(C)(C)C(=O)/C=c1\[nH]c(=O)/c(=C\c2ccccc2F)s1`: the inhibition is 48.4%.

`COc1cc(/C=c2\s/c(=C\C(=O)C(C)(C)C)[nH]c2=O)cc(OC)c1OC`: the inhibition is 69%.

Take `O=C(Nc1c(C(=O)NCc2ccco2)cnn1-c1ccccc1)c1ccc(F)cc1`: the inhibition was 3.13%.

For `COc1ccc(C(=O)Nc2nnc(S(=O)(=O)Cc3ccccc3)s2)cc1`, the inhibition was 8.58%.

In the case of `O=C(N/N=C/c1ccccc1)C(=O)N/N=C/c1ccccc1`, the inhibition is 2.46%.

With `O=C(CC1CCCC1)N1CCN(S(=O)(=O)c2ccc(F)cc2)CC1`, the inhibition was -4.71%.

As for `COC(=O)c1ccccc1NC(=O)COC(=O)CSc1nnc(N)s1`, the inhibition was 0.97%.

Consider `CC(C)(C)OC(=O)NCCCCCNC(=O)c1[nH]cnc1C(=O)Nc1ccon1`, for which the inhibition was -5.82%.

For `COc1ccc(NC(=O)NCc2cccnc2)cc1OC`, the inhibition is -5.2%.

In the case of `COC(=O)Cn1nc(-c2ccccc2)c2ccccc2c1=O`, the inhibition was 65.5%.

Turning to `COC(=O)Cn1nc(-c2ccccc2)c2ccccc21`, the inhibition was 31.4%.

Consider `Cc1ccccc1C(=O)N1CCC(C(=O)N(CC(C)C)c2c(N)n(CC(C)C)c(=O)[nH]c2=O)CC1`, for which the inhibition is -6.17%.

Turning to `COC(=O)[C@H](CCSC)NC(=O)NCc1cccs1`, the inhibition was -7.69%.

For the compound `Cc1cccc(NC(=O)C2CCN(c3nccc(C)n3)CC2)c1`, the inhibition was 3.71%.

`Cc1cc(C)nc(N2CCC(C(=O)Nc3cccc(C(F)(F)F)c3)CC2)n1`: the inhibition is -14.2%.

For the compound `CCOC(=O)c1cn(CC)c2cc(Cl)c([N+](=O)[O-])cc2c1=O`, the inhibition was 9.8%.

For the compound `CCCN1CCN(C2CCCCC2NS(=O)(=O)c2ccccc2)CC1` (configuration not stated), the inhibition is -5.87%.

As for `OC(COC(c1ccc(F)cc1)c1ccc(F)cc1)CN1CCc2ccccc2C1` (configuration not stated), the inhibition was 28.2%.

Regarding `OC(COC(c1ccccc1)c1ccccc1)CN1CCc2ccccc2C1` (configuration not stated), the inhibition was 4.67%.

On to `CCOc1ccc(Oc2nc(NCC(C)C)nc(N(C)C)n2)nn1`, for which the inhibition is -2.04%.

For the compound `COC(=O)Cn1c(=O)oc2ccc(C)cc21`, the inhibition was -1.52%.

In the case of `COc1cc(NC(=O)CCc2c(C)nc3nc(C)nn3c2C)cc(OC)c1`, the inhibition was 2.33%.

With `COC(=O)c1sccc1NC(=O)CSc1cccc(Cl)c1Cl`, the inhibition was 11%.

As to `COC(=O)c1ncccc1SC`, the inhibition is -6.32%.

As to `COc1ccc(-c2noc(C3CCCN(S(=O)(=O)c4ccc(C)c(Cl)c4)C3)n2)cc1OC` (configuration not stated), the inhibition is -3.19%.

In the case of `CCCC(C)NC(=O)COc1ccc(S(=O)(=O)c2ccc(OCC(=O)NC(C)CCC)cc2)cc1` (configuration not stated), the inhibition was -8.03%.

As to `O=C(Nc1cccnc1)C1CCN(S(=O)(=O)c2ccc(Cl)cc2)CC1`, the inhibition was 0.94%.

`CSCCC(NC(=O)CCC(=O)OC1CC[C@H]2[C@@H]3CC[C@H]4CC(=O)CC[C@]4(C)[C@H]3CC[C@]12C)C(=O)O` (some centres not stated): the inhibition is 2.77%.

Consider `CCOC(=O)c1c(NC(=O)CSc2nnc(C)s2)sc2c1CCC(CC)C2` (configuration not stated), for which the inhibition was -2.5%.

Consider `COC(=O)C1=C(N)OC2=C(C(=O)CC(C)(C)C2)C1c1ccccc1OCC#N` (configuration not stated), for which the inhibition is 4.16%.

For the compound `Cc1ccc(NC(=O)C2CCCN(c3ncccn3)C2)c(C)c1` (configuration not stated), the inhibition was 7.16%.

For `CCCc1ccc2oc(C(=O)N(C)Cc3cnccn3)c(C)c2c1`, the inhibition is -5.84%.

Consider `CCCc1ccc2oc(C(=O)N(C)Cc3ccn[nH]3)c(C)c2c1`, for which the inhibition was 4.45%.

For `Cc1cc(C)c(NC(=O)CSc2nnc(CN3CCOCC3)n2C)c(C)c1`, the inhibition was -5.19%.

In the case of `Cc1cccc(NC(=O)CSc2nnc(Cc3ccccc3)o2)c1`, the inhibition is 9.03%.

`Cc1ccc(NC(=O)CSc2nnc(Cc3ccccc3)o2)cc1`: the inhibition is -3.22%.

Regarding `O=C(COC(=O)CCC(=O)c1ccc(F)cc1)NC1CCCCC1`, the inhibition is -5.44%.

Turning to `CC12CCC(=O)N1C(C(=O)O)Cc1c2[nH]c2ccccc12` (configuration not stated), the inhibition is 6.77%.

Turning to `CC1(C)NC(C(=O)O)Cc2c1[nH]c1ccccc21` (configuration not stated), the inhibition is -1.33%.

Turning to `CC1Cc2ccccc2N1CC(=O)Nc1cccc(S(N)(=O)=O)c1` (configuration not stated), the inhibition was 3.61%.

With `CCOc1ccc(CCNC(=O)c2nn(C)c3c2CS(=O)(=O)c2ccccc2-3)cc1OCC`, the inhibition is 3.57%.

On to `O=C(NC1CC1)C1CCN(S(=O)(=O)c2cc([N+](=O)[O-])ccc2Cl)CC1`, for which the inhibition is -3.67%.

As to `O=C(NC1=NCCS1)C1CCN(S(=O)(=O)c2cc([N+](=O)[O-])ccc2Cl)CC1`, the inhibition is -7.02%.

As for `CC(=O)c1cccc(OCc2cc(C(=O)N(C)CCc3cnn(C)c3)no2)c1`, the inhibition is 1.92%.

For the compound `CCN(Cc1cnn(C)c1)C(=O)c1cc(COc2cc(C)c(Cl)c(C)c2)on1`, the inhibition was 10%.

In the case of `COc1ccc(Cl)cc1Nc1cc(C)nc2nc(C)nn12`, the inhibition was 2.13%.

Consider `OC(CN1CC=C(/C=C/c2ccc(Br)cc2)CC1)c1ccccc1` (configuration not stated), for which the inhibition is 10.3%.

Turning to `COc1ccc(/C=C/C2=CCN(C)CC2)cc1`, the inhibition was -5.45%.

On to `Cc1cc(C(=O)NCC(=O)Nc2c(C)cccc2C)c2ccccc2n1`, for which the inhibition was -6.3%.

For `O=C(NCCCN1CCOCC1)C1CCN(S(=O)(=O)c2ccccc2)CC1`, the inhibition is -0.05%.

`CCCOc1ccc(C(=O)N/N=C/c2ccc(-c3ccc(S(=O)(=O)Nc4ncccn4)cc3)o2)cc1`: the inhibition is 7.99%.

Take `O=C(N/N=C/c1ccc(-c2ccc(S(=O)(=O)Nc3ncccn3)cc2)o1)c1cc2ccccc2cc1O`: the inhibition was -7.05%.

Take `CCC1CCC(C(=O)NNC(=O)OC)CC1` (configuration not stated): the inhibition was -7.14%.

Turning to `COc1cccc(Nc2nnc(SCC(=O)Nc3sccc3C(N)=O)s2)c1`, the inhibition was 0.87%.

On to `Cn1c(NC(=O)C[n+]2cc(-c3ccc(Cl)cc3)n3c2CCC3)cc(=O)n(C)c1=O`, for which the inhibition was -2.19%.

With `Cc1ccc(-c2c[n+](CC(=O)c3cccs3)c3n2CCC3)cc1`, the inhibition was -3.4%.

As to `COc1ccc(C(=O)C[n+]2cc(-c3ccc(OC)cc3)n3c2CCCC3)cc1`, the inhibition was 5.06%.

On to `Cc1ccc(C(=O)C[n+]2cc(-c3ccccc3)n3c2CCCCC3)cc1`, for which the inhibition is 2.54% and -2.93%.

In the case of `Cc1ccc(NC(=O)C[n+]2cc(-c3ccccc3)n3c2CCC3)cc1`, the inhibition was 5.89%.

Turning to `Cc1ccc(-c2c[n+](CC(=O)Nc3c(C)cccc3C)c3n2CCC3)cc1`, the inhibition is 11.9%.

Regarding `Cc1c(C(=O)N2CCOCC2)cc(C(C)(C)C)n1-c1ccccc1`, the inhibition is -3.73%.

For the compound `O=C(OCCNc1nc(-c2ccccc2)nc2ccccc12)c1cccnc1`, the inhibition was 10.2%.

In the case of `COc1ccccc1NC(=O)CN1CCN(C(=O)C2CCCO2)CC1` (configuration not stated), the inhibition is -18.2%.

Turning to `NC(=O)CSc1nnc(-c2cc(-c3cccs3)nc3ccccc23)o1`, the inhibition is 5.91%.

On to `Cc1sc(NC(=O)CN2CCCC2)nc1-c1ccc2c(c1)CCN2C(=O)c1cccc(F)c1`, for which the inhibition was 9.15%.

For the compound `CN(C)C(=N)c1n[nH]nc1SCc1ccc(Cl)c(Cl)c1`, the inhibition is -2.06%.

Turning to `CCCN(CC1CC1)C(=O)COC(=O)c1oc2ccc(OCC)cc2c1C`, the inhibition is 2.37%.

Consider `CCOc1ccc(N2C(=O)c3ccc(C(=O)OCc4c(C)noc4C)cc3C2=O)cc1`, for which the inhibition was -11.4%.

In the case of `COc1ccc(CNC(=O)c2cc(C3CC3)on2)cc1`, the inhibition was 8.82%.

For `O=C(c1ccc(Br)o1)N1CCc2ccccc21`, the inhibition is -3.15%.

For `O=C(NC(=S)N1CCc2ccccc21)c1ccccc1Br`, the inhibition was 6.29%.

Take `CC(OC(=O)c1cccnc1Cl)C(=O)Nc1ccc2c(c1)OCO2` (configuration not stated): the inhibition was 0.24%.

Take `C=CCOc1cccc(C2C(C(=O)c3ccco3)=C(O)C(=O)N2CCN(CC)CC)c1` (configuration not stated): the inhibition is -1.23%.

For the compound `CCCOC(=O)c1cc(-c2ccc(C=O)o2)ccc1Cl`, the inhibition was 9.94%.

Take `CCOC(=O)c1ccc(-c2ccc(C=O)o2)cc1`: the inhibition is 12.7%.

As for `CC(C)(C)NC(=O)COC(=O)c1ccc(S(=O)(=O)N2CCCC2)cc1`, the inhibition was 5.11%.

On to `Cc1nnc(N2C(=O)c3cccc4c([N+](=O)[O-])ccc(c34)C2=O)s1`, for which the inhibition was -2.32%.

As to `CN(C)CCCN1C(=O)c2cccc3c([N+](=O)[O-])ccc(c23)C1=O`, the inhibition is 36.5%.

`Cc1ccc(S(=O)(=O)NCC(=O)OCC(=O)Nc2cccc(S(=O)(=O)NC3=NCCCCC3)c2)cc1`: the inhibition was 7.74%.

Turning to `COCCn1cnnc1SCC(=O)Nc1cccc(S(=O)(=O)N(C)c2ccccc2)c1`, the inhibition is -4.95%.

Regarding `COc1cc(OC)c(C(=O)Nc2cccnc2)cc1OC`, the inhibition was 3.08%.

For the compound `CN(C)c1ncc(S(=O)(=O)c2ccccc2)c(N)n1`, the inhibition was -5.65%.

Regarding `CN1CCN(C2=Cc3ccccc3Sc3cc(F)ccc32)CC1`, the inhibition is -12.7%.

On to `CN1CCN(c2ccc(F)cc2N)CC1`, for which the inhibition was -0.88%.

For `CCOc1ccc(S(=O)(=O)NCCC(=O)N2CCC(Cc3ccccc3)CC2)cc1`, the inhibition is 44.3%.

On to `CCN(CC)S(=O)(=O)c1ccc(N2CCN(CCO)CC2)nc1`, for which the inhibition is -5.66%.

Take `Cc1nc2ccc(NC(=O)c3cc([N+](=O)[O-])cc([N+](=O)[O-])c3Cl)cc2s1`: the inhibition is 38.8%.

In the case of `Cc1nc2ccc(NC(=O)c3ccc([N+](=O)[O-])cc3)cc2s1`, the inhibition is 3.43%.
